“And” between values parts separate entries of the source, which are not always exact repeats. Identical values can stand only once. Screen size: about 5,500 compounds; about 2,000 (36%) were called active. Another 18% or so got no clear call; they are omitted. No stated cut-off is given here; in the data, active means normalized growth mostly below about 0.91 (no sharp cut-off); inconclusive means no clear call, values can overlap the other calls; inactive means mostly above about 0.92. The list shows a part of the results.
Assay: chemical genetic growth profiling, strain panel (AID 1159580);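 further: tested at 20 µM; growth read once vehicle control cultures reached saturation at 30 °C; 1 = growth at the plate median or of vehicle wells; lower values mean less growth of the strain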
Conditions: S. cerevisiae deletion strains, growth OD

Measured: normalized growth

C1CCN2C[C@@H]3C[C@H](CN4CCCC[C@@H]34)[C@H]2C1
inactive: locus YAL013W, strain DEP1, active compounds read low 1.04 | locus YAL021C, strain ccr4, active compounds read low 0.995 | locus YAL026C, strain drs2, active compounds read low 1.02 | locus YAL030W, strain snc1, active compounds read low 1.01 | locus YBL061C, strain skt5, active compounds read low 0.999 | locus YBR009C, strain hhf1, active compounds read low 1 | locus YBR021W, strain FUR4, active compounds read low 1.02 | locus YBR023C, strain chs3, active compounds read low 1.01 | locus YBR171W, strain sec66, active compounds read low 1.01 | locus YBR229C, strain ROT2, active compounds read low 0.999 | locus YBR231C, strain swc5, active compounds read low 1.03 | locus YBR279W, strain paf1, active compounds read low 1.01 | locus YCL011C, strain gbp2, active compounds read low 1 | locus YCL016C, strain dcc1, active compounds read low 0.991 | locus YCL029C, strain bik1, active compounds read low 0.995 | locus YCL061C, strain MRC1, active compounds read low 1.01 | locus YCL069W, strain vba3, active compounds read low 1.01 | locus YCR088W, strain abp1, active compounds read low 1.01 | locus YDL005C, strain med2, active compounds read low 1.02 | locus YDL035C, strain GPR1, active compounds read low 1.02 | locus YDL040C, strain nat1, active compounds read low 1 | locus YDL074C, strain BRE1, active compounds read low 1.01 | locus YDL101C, strain DUN1, active compounds read low 1.01 | locus YDL134C, strain PPH21, active compounds read low 1 | locus YDL185W, strain tfp1, active compounds read low 1 | locus YDL192W, strain arf1, active compounds read low 1.01 | locus YDR001C, strain nth1, active compounds read low 1.01 | locus YDR069C, strain doa4, active compounds read low 1.01 | locus YDR101C, strain arx1, active compounds read low 1 | locus YDR137W, strain rgp1, active compounds read low 1.01 | locus YDR150W, strain NUM1, active compounds read low 1.01 | locus YDR159W, strain sac3, active compounds read low 1.05 | locus YDR162C, strain NBP2, active compounds read low 1.01 | locus YDR195W, strain ref2 0.996 | locus YDR297W, strain sur2, active compounds read low 1.03 | locus YDR318W, strain mcm21, active compounds read low 1.01 | locus YDR334W, strain swr1, active compounds read low 1.01 | locus YDR335W, strain msn5, active compounds read low 1.01 | locus YDR388W, active compounds read low 0.994 | locus YDR392W, strain spt3, active compounds read low 1.02 | locus YDR502C, strain sam2, active compounds read low 1.01 | locus YEL003W, strain gim4, active compounds read low 1.01 | locus YEL037C, strain rad23, active compounds read low 0.994 | locus YEL061C, strain CIN8 (second series), active compounds read low 1.01 | locus YEL061C, strain CIN8, active compounds read low 1 | locus YER015W, strain faa2, active compounds read low 1 | locus YER016W, strain bim1, active compounds read low 1 | locus YER110C, active compounds read low 0.999 | locus YER111C, strain swi4, active compounds read low 0.993 | locus YER155C, strain BEM2 (second series), active compounds read low 1.04 | locus YER155C, strain BEM2, active compounds read low 1.01 | locus YER167W, strain BCK2, active compounds read low 1.03 | locus YFR010W, strain ubp6, active compounds read low 1.02 | locus YGL078C, strain dbp3, active compounds read low 1 | locus YGL086W, strain mad1, active compounds read low 1.01 | locus YGL167C, strain pmr1, active compounds read low 1 | locus YGL173C, strain kem1, active compounds read low 1.02 | locus YGL227W, strain vid30, active compounds read low 1.01 | locus YGL240W, strain doc1, active compounds read low 1.04 | locus YGL248W, strain PDE1, active compounds read low 1 | locus YGL253W, strain hxk2, active compounds read low 1 | locus YGR135W, strain pre9, active compounds read low 0.996 | locus YGR252W, strain gcn5, active compounds read low 1.02 | locus YHR013C, strain ard1, active compounds read low 1.01 | locus YHR027C, strain rpn1, active compounds read low 1.01 | locus YHR030C, strain SLT2, active compounds read low 1.01 and 1.07 | locus YHR079C, strain IRE1 (second series), active compounds read low 1 | locus YHR079C, strain IRE1, active compounds read low 1.03 | locus YHR094C, strain hxt1, active compounds read low 0.995 | locus YHR129C, strain ARP1, active compounds read low 1.01 | locus YHR142W, strain chs7, active compounds read low 1 | locus YHR200W, strain rpn10, active compounds read low 1 | locus YIL066C, strain RNR3, active compounds read low 1.03 | locus YIL073C, strain SPO22, active compounds read low 1.02 | locus YIL125W, strain kgd1, active compounds read low 1 | locus YIR030C, strain dcg1, active compounds read low 1 | locus YJL092W, strain hpr5, active compounds read low 1 | locus YJL095W, strain BCK1 (second series), active compounds read low 1.01 | locus YJL095W, strain BCK1, active compounds read low 1.02 and 1.04 | locus YJL115W, strain asf1, active compounds read low 0.993 | locus YJL129C, strain trk1, active compounds read low 1 | locus YJL134W, strain LCB3, active compounds read low 1.01 | locus YJL154C, strain vps35, active compounds read low 1 | locus YJL164C, strain tpk1, active compounds read low 0.997 | locus YJL166W, strain qcr8, active compounds read low 1.01 | locus YJL168C, strain set2, active compounds read low 1 | locus YJL187C, strain SWE1 (second series), active compounds read low 1.01 | locus YJL187C, strain SWE1, active compounds read low 0.991 | locus YJR043C, strain POL32, active compounds read low 1.01

— PubChem BioAssay AID1159580 (chemical genetic matrix, 2015)
